“And” between values parts separate entries of the source, which are not always exact repeats. Identical values can stand only once. Records with an inconclusive call do not appear. More than one record can exist for a structure, and the calls need not agree. The source made the active and inactive calls. Unless noted, the call rests on the fitted dose curve; in most records, active means well fitted curve in the direction sought with a large enough effect in the repeat runs; inconclusive means weak or mixed curves; inactive means no such curve, though single readings can be large; an effect the other way counts as inactive or inconclusive.
What was measured:
[1] = qHTS assay for small molecule agonists of the p53 signaling pathway - cell viability (AID 651633; calls by dose curve; further: nearly all actives have a fitted effect of over 30% in size; further: potency means the concentration at half of the fitted maximal effect)
Summary of the method: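 p53RE-bla cells were treated with compound for 16 hours at 37 C. Cytotoxicity was then measured as CellTiter-Glo luminescence after 30 min at room temperature.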

[2] = qHTS assay for small molecules that induce genotoxicity in human embryonic kidney cells expressing luciferase-tagged ATAD5 - cell viability (AID 651634; calls by dose curve; further: nearly all actives have a fitted effect of over 25% in size; further: potency means the concentration at half of the fitted maximal effect)
Summary of the method: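 HEK293T cells expressing luciferase-tagged ATAD5 were exposed to compound or DMSO for 15.5 hr at 37C, 5% CO2. Viability was then read as live-cell protease activity by CellTiter-Fluor fluorescence after 30 min at 37C.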

[3] = qHTS assay for small molecule disruptors of the mitochondrial membrane potential - cell viability (AID 720634; calls by dose curve; further: nearly all actives have a fitted effect of over 20% in size; further: potency means the concentration at half of the fitted maximal effect)
Summary of the method: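 HepG2 cells seeded overnight at 37 C, then exposed to compound or DMSO for 1 hr at 37 C, 5% CO2. m-MPI dye added, then CellTiter-Glo for 30 min at room temperature; viability read as ATP luminescence.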

[4] = qHTS assay for small molecule disruptors of the mitochondrial membrane potential (AID 720635); further: potency means the concentration at half of the fitted maximal effect
Summary of the method: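 HepG2 cells exposed to compound 1 hr at 37C, then Mito-MPS dye 30 min. Ratio read of aggregate (540/590 nm) versus monomer (490/535 nm) fluorescence.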

[5] = qHTS assay to test for compound auto fluorescence at 590 nm (red) in HepG2 cells (AID 720674); further: potency means the concentration at half of the fitted maximal effect
Summary of the method: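 Seeding: 2,000 HepG2 cells/well, MEM/10% FBS, overnight 37 C. Dosing: compound vs DMSO. Incubation: 1 hr, 37 C, 5% CO2. Read: fluorescence 540 ex/590 em, Rose Bengal sodium as red reference.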

[6] = qHTS assay to test for compound auto fluorescence at 535 nm (green) in HepG2 cells (AID 720675); further: potency means the concentration at half of the fitted maximal effect
[7] = qHTS assay to test for compound auto fluorescence at 460 nm (blue) in HEK293 cells (AID 720678)
Summary of the method: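 Intrinsic compound fluorescence is recorded in live HEK293 cultures after overnight incubation at 37C, 5% CO2, using excitation 405 nm and emission 460 nm. Values are referenced to triamterene.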

[8] = qHTS assay to test for compound auto fluorescence at 535 nm (green) in HEK293 cells (AID 720680); further: potency means the concentration at half of the fitted maximal effect
[9] = qHTS assay to test for compound auto fluorescence at 460 nm (blue) in HEK293 cell free culture (AID 720681)
Summary of the method: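 Compounds were added to cell-free DMEM with 10% FBS and fluorescence read directly. The blue channel used 405 nm excitation and 460 nm emission, with triamterene as the reference fluorophore.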

[10] = qHTS assay to test for compound auto fluorescence at 535 nm (green) in HEK293 cell free culture (AID 720682); further: potency means the concentration at half of the fitted maximal effect
Summary of the method: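 No cells present: wells hold DMEM supplemented with 10% FBS, into which compound or vehicle is pinned. Green emission is then recorded (485 nm excitation, 535 nm emission) and scaled to fluorescein.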

[11] = qHTS assay to test for compound auto fluorescence at 590 nm (red) in HEK293 cell free culture (AID 720683); further: potency means the concentration at half of the fitted maximal effect
Summary of the method: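 Cell-free wells of DMEM with 10% FBS received compound, and intrinsic fluorescence was read at excitation/emission 540/590 nm. Values expressed as equivalence to Rose Bengal sodium.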

[12] = qHTS assay to test for compound auto fluorescence at 590 nm (red) in HepG2 cell free culture (AID 720684); further: potency means the concentration at half of the fitted maximal effect
Summary of the method: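 Compounds are added to culture medium (MEM, 10% FBS) lacking cells, then fluorescence is read at excitation 540 nm, emission 590 nm, with Rose Bengal sodium as the equivalency standard.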

[13] = qHTS assay to test for compound auto fluorescence at 460 nm (blue) in HepG2 cell free culture (AID 720685)
Summary of the method: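 Compound (23 nL) or DMSO pinned into cell-free MEM with 10% FBS; blue fluorescence read at 405/460 nm excitation/emission, expressed as auto-fluorescence equivalency to triamterene.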

[14] = qHTS assay to test for compound auto fluorescence at 535 nm (green) in HepG2 cell free culture (AID 720686); further: potency means the concentration at half of the fitted maximal effect
[15] = qHTS assay to test for compound auto fluorescence at 460 nm (blue) in HepG2 cells (AID 720687)
Summary of the method: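 HepG2 cells in MEM with 10% FBS, attached overnight at 37 C, were exposed to compound or DMSO for 1 hr at 37 C, 5% CO2. Blue fluorescence was read at 405/460 nm, with triamterene as reference fluorophore.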

[16] = target: Glucocorticoid receptor (Homo sapiens) (UniProt P04150); assay: qHTS assay to identify small molecule antagonists of the glucocorticoid receptor (GR) signaling pathway (AID 720692; active means well fitted inhibition curve with a large enough effect in the signal ratio in the repeat runs, not every such curve was filed as active; the % refers to the signal ratio; further: potency means the concentration at half of the fitted maximal effect)
Glucocorticoid receptor (Homo sapiens), sequence (P04150 whole entry, looked up): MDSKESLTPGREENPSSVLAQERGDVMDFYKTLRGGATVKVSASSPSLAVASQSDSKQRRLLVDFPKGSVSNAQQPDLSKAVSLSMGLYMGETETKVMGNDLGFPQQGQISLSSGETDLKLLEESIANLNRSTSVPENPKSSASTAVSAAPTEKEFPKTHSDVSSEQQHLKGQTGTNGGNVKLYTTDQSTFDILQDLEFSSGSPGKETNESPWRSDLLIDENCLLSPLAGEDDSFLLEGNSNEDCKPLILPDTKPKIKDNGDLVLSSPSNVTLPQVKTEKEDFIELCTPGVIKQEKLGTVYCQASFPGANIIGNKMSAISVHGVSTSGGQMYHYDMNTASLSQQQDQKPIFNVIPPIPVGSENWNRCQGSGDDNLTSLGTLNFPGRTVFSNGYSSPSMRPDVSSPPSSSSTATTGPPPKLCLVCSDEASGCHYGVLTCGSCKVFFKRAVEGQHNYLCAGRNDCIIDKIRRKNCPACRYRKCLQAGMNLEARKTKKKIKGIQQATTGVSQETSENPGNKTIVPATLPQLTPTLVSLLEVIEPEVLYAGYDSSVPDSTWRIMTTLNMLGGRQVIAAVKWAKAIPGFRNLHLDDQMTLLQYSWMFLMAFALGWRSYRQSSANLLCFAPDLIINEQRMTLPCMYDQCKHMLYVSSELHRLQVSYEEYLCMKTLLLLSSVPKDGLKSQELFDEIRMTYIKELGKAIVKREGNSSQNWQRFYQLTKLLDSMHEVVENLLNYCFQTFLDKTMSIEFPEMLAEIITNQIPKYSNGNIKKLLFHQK
Summary of the method: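 GR-bla HeLa cells (beta-lactamase reporter under glucocorticoid response element) were pre-plated 4 h at 37 C, treated with compounds plus 5 nM dexamethasone (final) for 18 h, then read by LiveBLAzer B/G FRET fluorescence after 2 h.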

[17] = qHTS assay for small molecules that induce genotoxicity in human embryonic kidney cells expressing luciferase-tagged ATAD5 (AID 651632); further: nearly all actives have a fitted effect of over 15% in size; further: potency means the concentration at half of the fitted maximal effect
Summary of the method: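 HEK293T cells carrying a luciferase reporter tagged to ATAD5 were exposed to compound or DMSO vehicle for 16 hr at 37C, 5% CO2. Amplite was added, and after 30 min at room temperature luciferase activity was read as a marker of ATAD5 induction.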

[18] = qHTS assay to test for compound auto fluorescence at 590 nm (red) in HEK293 cells (AID 720679); further: potency means the concentration at half of the fitted maximal effect
Summary of the method: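 Red autofluorescence, HEK293 cells: 2,000 cells/well; attach 4-5 hr 37C; add 23 nL cpd or DMSO; incubate o/n 37C 5% CO2; read Ex540/Em590; Rose Bengal sodium reference.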

[19] = target: Glucocorticoid receptor (Homo sapiens) (UniProt P04150); assay: qHTS assay to identify small molecule agonists of the glucocorticoid receptor (GR) signaling pathway (AID 720691; active means well fitted activation curve with a large enough effect in the signal ratio in the repeat runs, not every such curve was filed as active; the % refers to the signal ratio)
Summary of the method: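 GR-bla HeLa cells (beta-lactamase reporter under glucocorticoid response element) were plated 4 h at 37 C/5% CO2, given compounds in DMSO, and incubated 18 h at 37 C. LiveBLAzer B/G FRET substrate was added for 2 h at room temperature, then fluorescence intensity read.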

[20] = qHTS assay for small molecule agonists of the p53 signaling pathway (AID 651631; calls by dose curve; further: nearly all actives have a fitted effect of over 15% in size)
Summary of the method: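 Agonist mode screen using a stably integrated beta-lactamase gene under p53 response elements in HCT-116 cells. Compound exposure lasts 16 h at 37 °C; fluorescence intensity is measured following 2 h FRET substrate loading.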

Measured: Potency
On the % scale 0 is the no-effect control and ±100 the full control effect; tags describe the fitted curve by direction and shape or compound fluorescence and quenching.

C=CC(C)(O)CCC=C(C)C (configuration not stated)
inactive: [1] | [2] | [3] | [4] | [5] | [6] | [7] | [8] | [9] | [10] | [11] | [12] | [13] | [14] | [15] | [16]

CC[C@]12CCCN3CCc4c(n(c5ccccc45)[C@@](O)(C(=O)OC)C1)[C@@H]32
inactive: [17] | [1] | [2] | [5] | [6] | [7] | [18] | [8] | [9] | [10] | [11] | [12] | [13] | [14] | [15] | [19] | [16]

COc1cc([C@H]2Oc3cc([C@H]4Oc5cc(O)cc(O)c5C(=O)[C@@H]4O)ccc3O[C@@H]2CO)ccc1O
inactive: [20] | [1] | [5] | [6] | [7] | [18] | [8] | [9] | [10] | [11] | [12] | [13] | [14] | [15] | [19] | [16]

O=C(O)COCCN1CCN(C(c2ccccc2)c2ccc(Cl)cc2)CC1 (configuration not stated)
inactive: [1] | [2] | [3] | [5] | [6] | [7] | [18] | [8] | [9] | [10] | [11] | [12] | [14] | [15]

FC(F)(F)C(Cl)Br (configuration not stated)
inactive: [17] | [1] | [3] | [4] | [5] | [6] | [7] | [18] | [8] | [9] | [10] | [11] | [12] | [13] | [14] | [15] | [19] | [16]

CCOC(=O)C(C)Oc1ccc(Oc2cnc3cc(Cl)ccc3n2)cc1 (configuration not stated)
inactive: [17] | [2] | [3] | [5] | [6] | [7] | [8] | [9] | [10] | [11] | [12] | [13] | [14] | [15] | [19]

C[N+](C)(C)CCO
inactive: [1] | [2] | [3] | [5] | [6] | [7] | [8] | [9] | [10] | [11] | [12] | [13] | [14] | [15]

CCC(=O)O[C@H]1[C@H](O[C@@H]2[C@@H](C)[C@H](O[C@H]3C[C@@](C)(OC)[C@@H](O)[C@H](C)O3)[C@@H](C)C(=O)O[C@H](CC)[C@@](C)(O)[C@H](O)[C@@H](C)C(=O)[C@H](C)C[C@@]2(C)O)O[C@H](C)C[C@@H]1N(C)C
inactive: [2] | [3] | [5] | [6] | [7] | [18] | [8] | [9] | [10] | [11] | [12] | [14] | [15]
active: [1] 13.3 µM

CCC/C=C/C=O
inactive: [17] | [1] | [3] | [5] | [6] | [7] | [18] | [8] | [9] | [10] | [11] | [12] | [13] | [14] | [15] | [16]

CN(C)/N=N/c1nc[nH]c1C(N)=O
inactive: [17] | [1] | [2] | [3] | [5] | [6] | [7] | [18] | [8] | [9] | [10] | [11] | [12] | [13] | [14] | [15] | [19] | [16]

CC1(C)O[C@@H]2C[C@H]3[C@@H]4C[C@H](F)C5=CC(=O)C=C[C@]5(C)[C@@]4(F)[C@@H](O)C[C@]3(C)[C@]2(C(=O)CO)O1
inactive: [17] | [2] | [4] | [5] | [6] | [7] | [8] | [9] | [10] | [11] | [12] | [13] | [14] | [15]

CC(=O)Oc1c(C)c(C)c2c(c1C)CC[C@@](C)(CCC[C@H](C)CCC[C@H](C)CCCC(C)C)O2
inactive: [20] | [1] | [4] | [5] | [6] | [7] | [18] | [8] | [9] | [10] | [11] | [12] | [13] | [14] | [15]

CC(=O)O[C@]1(C(C)=O)CC[C@H]2[C@@H]3C=C(C)C4=CC(=O)CC[C@]4(C)[C@H]3CC[C@@]21C
inactive: [17] | [1] | [2] | [3] | [5] | [6] | [7] | [18] | [8] | [9] | [10] | [11] | [12] | [14] | [15]
active: [16] 91 nM and 77.6 nM

c1ccc2c(c1)ccc1ncccc12
active: [4] 27.3 µM
inactive: [3] | [5] | [6] | [7] | [18] | [8] | [9] | [10] | [11] | [12] | [14] | [15] | [16]

CC(=O)[C@H]1CC[C@H]2[C@@H]3CC=C4C[C@@H](O)CC[C@]4(C)[C@H]3CC[C@]12C
inactive: [17] | [1] | [3] | [5] | [6] | [7] | [8] | [9] | [10] | [11] | [12] | [14] | [15]

O=Cc1ccccc1C=O
active: [1] 11.9 µM and 12.2 µM | [2] 21.1 µM | [16] 6.16 µM
inactive and 61.1 µM (active): [3]
inactive: [5] | [6] | [7] | [18] | [8] | [9] | [10] | [11] | [12] | [13] | [14] | [15]

Nc1ccc2c(c1)C(=O)c1ccccc1C2=O
inactive: [1] | [3] | [5] | [6] | [7] | [18] | [8] | [9] | [10] | [11] | [12] | [13] | [14] | [15]
active: [17] 4.77 µM and 7.7 µM | [4] 268 nM and 386 nM

O=C1OC2(c3ccccc31)c1cc(I)c(O)c(I)c1Oc1c2cc(I)c(O)c1I
inactive: [20] | [1] | [7] | [9] | [15]
active: [5] 11.2 µM and 20 µM and 17.8 µM | [6] 14.1 µM and 10 µM and 17.8 µM | [18] 17.8 µM [fluorescent] [middle of 4 runs] | [8] 10 µM [fluorescent] and 14.1 µM [fluorescent] and 17.8 µM [fluorescent] | [10] 12.6 µM [fluorescent] and 8.91 µM [fluorescent] and 15.8 µM [fluorescent] | [11] 11.2 µM [fluorescent] and 17.8 µM [fluorescent] | [12] 11.2 µM [fluorescent] and 17.8 µM [fluorescent] and 15.8 µM [fluorescent] | [14] 11.2 µM [fluorescent] [middle of 4 runs]

OC[C@H]1O[C@@H]2O[C@H]3[C@H](O)[C@@H](O)[C@@H](O[C@H]4[C@H](O)[C@@H](O)[C@@H](O[C@H]5[C@H](O)[C@@H](O)[C@@H](O[C@H]6[C@H](O)[C@@H](O)[C@@H](O[C@H]7[C@H](O)[C@@H](O)[C@@H](O[C@H]1[C@H](O)[C@H]2O)O[C@@H]7CO)O[C@@H]6CO)O[C@@H]5CO)O[C@@H]4CO)O[C@@H]3CO
inactive: [1] | [2] | [4] | [5] | [6] | [7] | [18] | [8] | [9] | [10] | [11] | [12] | [13] | [14] | [15] | [19] | [16]

Source: PubChem BioAssay (Tox21)
